“And” between values parts separate entries of the source, which are not always exact repeats. Equal entries are not always repeated. Records with an inconclusive call do not appear. A call without a number means that no potency is given here. Unmarked numbers belong to inactive results. The source made the active and inactive calls. The call rests on the fitted dose curve; in most records, active means well fitted cell-killing curve with a large enough effect in the repeat runs; inconclusive means weak or mixed curves, or effect the other way; inactive means flat fitted curve, though single readings scatter.
Legend:
[1] = cAMP Responsive Elements (CRE) small molecule antagonists, cell-based qHTS assay: qHTS cell viability counter screen (AID 2060913); further: nearly all actives have a fitted effect of over 40% in size
How it was run: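 CRE-bla HEK293T cells were seeded in assay medium with 10% dialyzed FBS, incubated 18 hrs at 37 C, then exposed to compounds plus 0.25 uM final NKH477 for 3 hrs. Viability was read by CellTiter-Glo luminescence after 30 min, in the same wells.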

[2] = cAMP Responsive Elements (CRE) small molecule agonists, cell-based qHTS assay: qHTS cell viability counter screen (AID 2060914); further: nearly all actives have a fitted effect of over 50% in size
How it was run: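 Cytotoxicity was measured as ATP luminescence (CellTiter-Glo, 30 min at room temperature) in the same wells as the CRE-bla FRET read-out. HEK293T CRE-bla cells had 3 h compound exposure at 37C/5% CO2.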
Potency means the concentration at half of the fitted maximal effect.

Compound | Potency [1] | Potency [2] | viability change, negative = cytotoxic [1] | activity change, negative = cytotoxicity [2]
CCNc1cc(O)ccc1C | inactive | inactive |  | 
O=C1CCC(N2C(=O)c3ccccc3C2=O)C(=O)N1 (configuration not stated) | inactive | inactive |  | 
CC(=O)Nc1cc(S(=O)(=O)O)cc2cc(S(=O)(=O)O)c(N=Nc3ccccc3)c(O)c12 | inactive | inactive |  | 
N[C@H](C(=O)O)c1ccc(O)cc1 |  |  | 2.5% [at 18.9 µM] | -13.1% [at 18.9 µM]
CC(C)(O)c1ccc(CNC(=O)c2cccnc2Oc2ccc3nonc3c2)cc1 | inactive | inactive |  | 
OCCN(CCO)CCN(CCO)CCO | inactive | inactive |  | 
C=CC[N+](C)(C)CC=C | inactive | inactive |  | 
C1CN(SSN2CCOCC2)CCO1 | inactive | inactive |  | 
CCCCc1cc2ccccc2c(OCCN(C)C)n1 | inactive | inactive |  | 
[O-][N+](=Nc1ccccc1)c1ccccc1 | inactive | inactive |  | 
CCC(C)C(=O)OCCc1ccccc1 (configuration not stated) | inactive | inactive |  | 
Cc1ccc(C(C)(C)O)cc1 | inactive | inactive |  | 
CCC(C)(C)C(=O)O | inactive | inactive |  | 
CCOC(=O)C(O)c1ccccc1 (configuration not stated) | inactive | inactive |  | 
C=C(C)C(=O)OCc1ccccc1 | inactive | inactive |  | 
CCOC(=O)CC(O)(CC(=O)OCC)C(=O)OCC | inactive | inactive |  | 
C1CCCC1 | inactive | inactive |  | 
CCc1ccc(Br)cc1 | inactive | inactive |  | 
C=C(C)C(=O)OCC[N+](C)(C)C | inactive | inactive |  | 

Compound | Potency [1] | Potency [2] | viability change, negative = cytotoxic [1] | activity change, negative = cytotoxicity [2]
CC(=O)c1ccccc1[N+](=O)[O-] | inactive | inactive |  | 
CC(=O)c1c(C)cc(C(C)(C)C)cc1C | inactive | inactive |  | 
CC(C)CC(C)O (configuration not stated) | inactive | inactive |  | 
C#C[C@]1(OC(C)=O)CC[C@H]2[C@@H]3CCC4=C/C(=N/O)CC[C@@H]4[C@H]3CC[C@@]21CC | inactive | inactive |  | 
COCCOCCOCCO | inactive | inactive |  | 
O=C(c1ccccc1)C1CCC1 | inactive | inactive |  | 
CC(C)OCC1CO1 (configuration not stated) | inactive | inactive |  | 
CCCCN1C=CN(C)C1 |  |  | 7.21% [at 18.9 µM] | 2.49% [at 18.9 µM]
CC/C=C/CCO | inactive | inactive |  | 
COC(=O)c1ccc(C=O)cc1 | inactive | inactive |  | 
O=C(c1ccc(O)cc1O)c1ccc(O)cc1O | inactive | inactive |  | 
C=C(C)C(=O)OC1CC(C)CC(C)(C)C1 (configuration not stated) | inactive | inactive |  | 
C=Cc1ccccc1C=C | inactive | inactive |  | 
CCOC(=O)Nc1ccc2c(c1)N(C(=O)CCN1CCOCC1)c1ccccc1S2 | inactive | inactive |  | 
CN(C)Cc1cc(C(C)(C)C)c(O)c(C(C)(C)C)c1 | inactive | inactive |  | 
OCCN1CCOCC1 | inactive | inactive |  | 
C1COCO1 | inactive | inactive |  | 
COC(=O)c1ccc(O)cc1 | inactive | inactive |  | 
C=CC(=O)OCC1CCCO1 (configuration not stated) | inactive | inactive |  | 

Compound | Potency [1] | Potency [2] | viability change, negative = cytotoxic [1] | activity change, negative = cytotoxicity [2]
C[N+](C)(CCOc1ccccc1)Cc1cccs1 | inactive | inactive |  | 
CC(C)CCCCCCc1ccc(O)cc1 | 55.4 µM (active) and 27.3 µM (active) | 55.4 µM (active) and 30.6 µM (active) |  | 
CCCCCCOC(=O)c1ccccc1O | inactive | inactive |  | 
CCC(=O)OCc1ccccc1 | inactive | inactive |  | 
CCCCCCCCCCCCCCCCCO |  |  | 0.838% [at 18.9 µM] | -1.37% [at 18.9 µM]
CCCCCCCCCCCCCCCCI |  |  | 12.3% [at 18.9 µM] | -9.53% [at 18.9 µM]
CN/C(=C\[N+](=O)[O-])NCCSCc1csc(CN(C)C)n1 | inactive | inactive |  | 
O=C(O)c1ccc(O)cc1O | inactive | inactive |  | 
CCCNC(C)C(=O)Nc1ccccc1C (configuration not stated) | inactive | inactive |  | 
C=CS(=O)(=O)O | inactive | inactive |  | 
CC1=NC(C)OC1C (configuration not stated) | inactive | inactive |  | 
CCNC(=O)N1CCN(CCCC(c2ccc(F)cc2)c2ccc(F)cc2)CC1 | inactive | inactive |  | 
Cc1ccc(Br)cc1 | inactive | inactive |  | 
COC(=O)c1ccc(OC)cc1 | inactive | inactive |  | 
NC(=O)NC(=O)Cc1ccccc1 | inactive | inactive |  | 
COC(=O)/C=C/C(C)=C\C=C\C(C)=C\C=C\C=C(C)\C=C\C=C(C)\C=C\C(=O)O | inactive | inactive |  | 
CC(C)C[C@@H](N)C(=O)O |  |  | 3.57% [at 18.9 µM] | -6.51% [at 18.9 µM]
CCN(CC)CCc1nc(-c2ccccc2)no1 | inactive | inactive |  | 

Source: PubChem BioAssay (Tox21)
